Source: PubChem BioAssay (NCATS)
A number with no mark means an inactive call. Inconclusive results are not listed. A call without a number means that no potency is given here. Activity calls are given as the source filed them. Unless noted, the call rests on the fitted dose curve; in most records, active means well fitted curve in the direction sought with a large enough effect; inconclusive means small, poorly fitted or top-dose-only effect, or another doubt; inactive means no such curve, though single readings can be large; an effect the other way counts as inactive or inconclusive.

Experiments:
[1] = AP1 Signaling Pathway (AID 357; active means well fitted curve in either direction with a large enough effect, not every such curve was filed as active;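 further: ME-180 reporter cells stimulated with EGF at its EC50 level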); conditions: ME-180 AP-1-bla reporter, EGF-induced, beta-lactamase ratio, 5 h; at 38 µM (top of the series)
Method in brief: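 First, ME-180 AP-1-bla cells were cultured overnight at 37 °C in low-serum Opti-MEM. Next, titrated compounds with EC50 EGF were incubated 5 hours. Finally, CCF4 was added for 2.5 hours and the 460/530 nm ratio recorded.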

[2] = target: Cytochrome P450 1A2 (Homo sapiens) (UniProt P05177); experiment: p450-cyp1a2 (AID 410; calls by dose curve; further: potency means the concentration at half of the fitted maximal effect)
Method in brief: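 Inhibition was calculated relative to 57 uM furafylline (full inhibition). The reaction used human CYP1A2 at 20nM with Luciferin-ME at its Km, 100uM, driven by an NADPH-regenerating system for 60 min at room temperature.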

[3] = NFAT Signaling Pathway (AID 444; active means well fitted curve in either direction with a large enough effect, not every such curve was filed as active;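 further: carbachol stimulus at about its EC50 of 1 µM final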); conditions: Jurkat NFAT-bla M1, carbachol, beta-lactamase ratio, 5 h; at 38 µM (top of the series)
Method in brief: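 Jurkat cells with NFAT-driven β-lactamase reporter and co-expressed M1 receptor, stimulated with carbachol (final 1 uM, ~EC50), compound titration, 5 h at 37 °C. CCF4 loaded 1 h at RT; 460/530 nm ratio gave %activity and AC50.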

[4] = Stat Signaling Pathway (AID 446; active means well fitted curve in either direction with a large enough effect, not every such curve was filed as active;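 further: ME-180 cervical cancer cells given 40 pM IL-6 alongside compound; SIE-controlled beta-lactamase reporter measured as 460/530 nm FRET emission ratio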); conditions: ME-180 SIE beta-lactamase reporter, IL-6 stimulated, 5 h; at 38 µM (top of the series)
Method in brief: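 Reporter line: ME-180 cervical carcinoma, SIE-beta-lactamase. Treatment: compound with 40 pM IL-6, 5 hrs, 37 C, in low-serum OPTI-MEM with 10 mM HEPES pH 7.3. Detection: 460/530 nm fluorescence.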

[5] = target: 3',5'-cyclic-AMP phosphodiesterase 4B (Homo sapiens) (UniProt Q07343); experiment: qHTS Assay for Inhibitors of PDE-IV (AID 607; active means well fitted activation curve with a large enough effect in the main read-out, with a control signal flat, not every such curve was filed as active)
Method in brief: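 Cell-based read-out of cAMP via a modified cyclic nucleotide-gated channel and membrane potential dye (535/590 nm) in HEK293 cells expressing PDE4 endogenously. Compounds tested up to 22.9 uM final; 100 uM RO 20-1724 reference.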

[6] = target: Cytochrome P450 2C9 (Homo sapiens) (UniProt P11712); experiment: qHTS Assay for Inhibitors and Substrates of Cytochrome P450 2C9 (AID 883); further: potency means the concentration at half of the fitted maximal effect; nearly all actives have a fitted effect of over 60% in size
Method in brief: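 10nM CYP2C9 + 100uM Luciferin-H (=KM), 25mM KPO4; cpd 10 min 37C; NADPH regen, 60 min 37C; stop/detect with P450 Glo-Buffer 20 min; luminescence. Norm. to 57uM sulphaphenazole as full inhibition.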

[7] = Validation of Assay for Modulators of Lamin A Splicing (AID 1459; active means well fitted curve in the direction sought with a large enough effect in the signal ratio; the % refers to the signal ratio;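 further: cells exposed to compound for two days before reading; ratio rise marks activators and ratio drop marks inhibitors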)
Method in brief: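 Splicing correction read as GFP (500-530 nm) over DsRed2 (575-640 nm) object intensity after 48 h compound exposure of reporter HeLa S3 clones (600 cells/well, 2% FBS medium); ancitabine and cycloheximide titrations, 0.5% DMSO as vehicle.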

[8] = target: DNA repair nuclease/redox regulator APEX1 (Homo sapiens) (UniProt P27695); experiment: qHTS Validation Assay for Inhibitors of the Human Apurinic/apyrimidinic Endonuclease 1 (APE1) (AID 1705; further: potency means the concentration at half of the fitted maximal effect;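 on activity change, negative = inhibition: TAMRA fluorescence gain over two minutes as APE1 cuts a quenched THF abasic duplex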)
Method in brief: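 Activity read as rising fluorescence (598 nm emission, 525 nm excitation) from incision of a TAMRA/BHQ-2 duplex carrying a THF abasic site (50 nM). Compound and enzyme sat 15 min at RT before substrate start; signal change between first and third 60-s reads.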

[9] = Counterscreen for APE1 Inhibitors: Fluorescent Dye Displacement Validation Assay (AID 1707); further: potency means the concentration at half of the fitted maximal effect
Method in brief: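 Compounds are scored by their ability to displace Thiazole Orange (250 nM) from a 50 nM TAMRA-tagged duplex bearing a tetrahydrofuran abasic site. Buffer is 50 mM Tris-HCl pH7.5, 50mM NaCl, 2 mM MgCl2, 0.01% Tween-20.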

[10] = target: Endonuclease 4 (Escherichia coli (strain K12)) (UniProt P0A6C1); experiment: Counterscreen for APE1 Inhibitors: qHTS Validation Assay for Inhibitors of Endonuclease IV (AID 1708); further: potency means the concentration at half of the fitted maximal effect
Method in brief: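 Cleavage of a quenched abasic-site DNA duplex (50 nM, 5'-TAMRA, 3'-BHQ-2) by 2 nM enzyme is followed as fluorescence increase. Compounds are preincubated with enzyme 15 min at room temperature before substrate addition.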

[11] = qHTS for differential inhibitors of proliferation of Plasmodium falciparum line 7G8 (AID 1815);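 further: parasite growth measured after three days of incubation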
[12] = qHTS for differential inhibitors of proliferation of Plasmodium falciparum line D10 (AID 1877);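 further: parasites grown with compound for 72 h before DNA staining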
[13] = Primary qHTS for small molecule stabilizers of the endoplasmic reticulum resident proteome: Secreted ER Calcium Modulated Protein (SERCaMP) assay (AID 1508630)
Method in brief: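 GLuc-SERCaMP-expressing SH-SY5Y cells, pretreated 16 h with compound, are challenged with thapsigargin to empty ER calcium stores; after 4 h, coelenterazine is added directly to the medium and luminescence is imaged.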

[14] = Confirmation and Secondary Assay for Modulators of Hemoglobin Beta Chain Splicing at IVS2 654 locus (AID 910);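 further: HeLa cells stably carrying EGFP split by mutant beta-globin IVS2-654 intron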
Method in brief: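 HeLa cells stably expressing EGFP interrupted by β-globin IVS2-654 intron, seeded overnight in Opti-MEM/2% FCS, then treated 2 days at 37 °C. Restored splicing read as total peak GFP intensity per well by laser scanning cytometry (488 nm excitation, 500–520 nm emission); 500 nM antisense PNA as control.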

[15] = Confirmation and Secondary Assay for Modulators of Hemoglobin Beta Chain Splicing at IVS2 705 locus (AID 930);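 further: HeLa cells stably expressing the EGFP-705 splicing reporter; GFP fluorescence per well restored by corrected splicing of the IVS2-705 intron in EGFP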
Method in brief: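 Fluorescence gain (488 nm laser, 500-520 nm PMT) reflects restored correct splicing of a mutant IVS2-705 intron inside EGFP in stably transfected HeLa cells after 2-day compound treatment.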

[16] = tested on: Zika virus NS2B-NS3 protease (linked construct); experiment: 384 well plate NINDS Rhodamine confirmatory qHTS for Zika virus inhibitors (AID 1347164);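 further: fluorescence from protease cleavage of Ac-LKRR-rhodamine 110 substrate; nearly all actives have a fitted effect of over 65% in size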; further: potency means the concentration at half of the fitted maximal effect; on activity change, negative = inhibition: top concentration of the series differs between compounds
Method in brief: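 Fluorescence at 485/538 nm was measured 25 minutes after adding 10 microM Ac-LKRR-Rd substrate, in the dark at room temperature. The protease (5, 30 or 60 nM final) had been preincubated ~15 minutes with compound; aprotinin as control.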

[17] = Tertiary RLuc qRT-PCR qHTS assay for Zika virus inhibitors (AID 1347169); further: top concentration of the series differs between compounds; nearly all actives have a fitted effect of over 55% in size
Method in brief: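 Orthogonal cell-based readout: luminescence measured 1-1.5 hrs after adding live-cell Renilla substrate to Vero cells that had been infected with ZIKV-RLuc (MOI 1-2) post-compound, incubated 48-72 hrs at 37 degrees C.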

[18] = target: Ubiquitin carboxyl-terminal hydrolase 1 (Homo sapiens) (UniProt O94782); experiment: Inhibitors of USP1/UAF1: Pilot qHTS (AID 504865);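 further: rhodamine fluorescence freed from ubiquitin-rhodamine substrate followed over time; top concentration of the series differs between compounds; nearly all actives have a fitted effect of over 35% in size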
Method in brief: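 Deubiquitinase activity followed as kinetic rhodamine fluorescence release from 150 nM Ub-Rho. 1 nM USP1/UAF1 with compound, after 15 min room-temperature preincubation, in HEPES pH 7.8 buffer containing TCEP, EDTA, BSA and Tween-20.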

Chain of Cytochrome P450 1A2 (Homo sapiens) (P05177 whole entry, looked up): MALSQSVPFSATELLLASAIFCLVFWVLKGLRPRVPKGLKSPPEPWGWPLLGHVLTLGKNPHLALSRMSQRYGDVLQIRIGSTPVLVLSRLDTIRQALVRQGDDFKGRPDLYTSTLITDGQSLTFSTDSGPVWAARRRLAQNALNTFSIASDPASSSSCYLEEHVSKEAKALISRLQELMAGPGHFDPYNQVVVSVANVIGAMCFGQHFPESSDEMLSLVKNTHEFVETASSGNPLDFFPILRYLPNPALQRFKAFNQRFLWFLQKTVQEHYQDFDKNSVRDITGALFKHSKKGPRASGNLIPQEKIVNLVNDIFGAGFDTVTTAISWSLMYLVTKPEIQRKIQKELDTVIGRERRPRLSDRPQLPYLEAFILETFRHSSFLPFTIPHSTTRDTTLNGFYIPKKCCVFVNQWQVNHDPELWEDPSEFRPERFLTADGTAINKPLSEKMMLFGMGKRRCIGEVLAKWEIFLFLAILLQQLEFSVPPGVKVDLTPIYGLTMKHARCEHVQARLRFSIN
Chain of DNA repair nuclease/redox regulator APEX1 (Homo sapiens) (P27695 whole entry, looked up): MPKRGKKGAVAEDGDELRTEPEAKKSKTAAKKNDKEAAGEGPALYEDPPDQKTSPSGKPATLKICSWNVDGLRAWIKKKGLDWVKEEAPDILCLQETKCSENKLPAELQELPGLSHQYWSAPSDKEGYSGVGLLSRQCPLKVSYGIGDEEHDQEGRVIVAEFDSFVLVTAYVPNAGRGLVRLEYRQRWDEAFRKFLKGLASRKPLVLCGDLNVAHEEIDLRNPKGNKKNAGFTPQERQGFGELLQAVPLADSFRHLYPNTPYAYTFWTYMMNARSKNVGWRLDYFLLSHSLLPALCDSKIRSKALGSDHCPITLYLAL
Chain of Cytochrome P450 2C9 (Homo sapiens) (P11712 whole entry, looked up): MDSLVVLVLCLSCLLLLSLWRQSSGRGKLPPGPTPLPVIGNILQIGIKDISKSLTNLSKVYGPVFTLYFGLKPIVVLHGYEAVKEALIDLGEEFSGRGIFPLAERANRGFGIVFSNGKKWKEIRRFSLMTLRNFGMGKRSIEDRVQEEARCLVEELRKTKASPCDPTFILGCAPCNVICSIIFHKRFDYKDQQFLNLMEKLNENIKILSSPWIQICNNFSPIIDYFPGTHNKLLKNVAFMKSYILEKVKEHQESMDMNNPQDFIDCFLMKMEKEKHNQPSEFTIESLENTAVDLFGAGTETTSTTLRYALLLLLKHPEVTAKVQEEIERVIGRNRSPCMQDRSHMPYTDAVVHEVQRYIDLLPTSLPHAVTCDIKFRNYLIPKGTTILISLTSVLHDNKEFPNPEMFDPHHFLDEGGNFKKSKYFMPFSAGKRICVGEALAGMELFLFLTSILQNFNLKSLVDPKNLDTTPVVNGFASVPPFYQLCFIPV
Chain of Ubiquitin carboxyl-terminal hydrolase 1 (Homo sapiens) (O94782 whole entry, looked up): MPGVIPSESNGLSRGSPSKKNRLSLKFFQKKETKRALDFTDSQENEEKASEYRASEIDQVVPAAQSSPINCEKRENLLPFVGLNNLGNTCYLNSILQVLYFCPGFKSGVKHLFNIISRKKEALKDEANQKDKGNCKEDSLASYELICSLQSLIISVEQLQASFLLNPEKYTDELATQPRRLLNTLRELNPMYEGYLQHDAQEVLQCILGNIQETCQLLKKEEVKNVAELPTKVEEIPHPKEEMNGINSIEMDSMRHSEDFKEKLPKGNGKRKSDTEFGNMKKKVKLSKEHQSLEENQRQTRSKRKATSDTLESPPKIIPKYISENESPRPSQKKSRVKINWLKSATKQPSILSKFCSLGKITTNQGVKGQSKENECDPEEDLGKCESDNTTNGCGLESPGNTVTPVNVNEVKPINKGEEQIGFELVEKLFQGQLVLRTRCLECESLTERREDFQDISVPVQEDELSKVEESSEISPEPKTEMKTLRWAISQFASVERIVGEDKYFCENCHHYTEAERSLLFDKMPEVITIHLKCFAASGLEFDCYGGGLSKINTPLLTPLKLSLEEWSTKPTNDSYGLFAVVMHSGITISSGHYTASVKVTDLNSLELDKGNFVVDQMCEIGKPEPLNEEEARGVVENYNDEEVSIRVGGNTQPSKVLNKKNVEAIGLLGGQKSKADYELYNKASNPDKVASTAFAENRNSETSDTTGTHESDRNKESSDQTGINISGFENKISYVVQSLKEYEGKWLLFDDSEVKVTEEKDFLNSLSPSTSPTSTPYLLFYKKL
Chain of 3',5'-cyclic-AMP phosphodiesterase 4B (Homo sapiens) (Q07343 whole entry, looked up): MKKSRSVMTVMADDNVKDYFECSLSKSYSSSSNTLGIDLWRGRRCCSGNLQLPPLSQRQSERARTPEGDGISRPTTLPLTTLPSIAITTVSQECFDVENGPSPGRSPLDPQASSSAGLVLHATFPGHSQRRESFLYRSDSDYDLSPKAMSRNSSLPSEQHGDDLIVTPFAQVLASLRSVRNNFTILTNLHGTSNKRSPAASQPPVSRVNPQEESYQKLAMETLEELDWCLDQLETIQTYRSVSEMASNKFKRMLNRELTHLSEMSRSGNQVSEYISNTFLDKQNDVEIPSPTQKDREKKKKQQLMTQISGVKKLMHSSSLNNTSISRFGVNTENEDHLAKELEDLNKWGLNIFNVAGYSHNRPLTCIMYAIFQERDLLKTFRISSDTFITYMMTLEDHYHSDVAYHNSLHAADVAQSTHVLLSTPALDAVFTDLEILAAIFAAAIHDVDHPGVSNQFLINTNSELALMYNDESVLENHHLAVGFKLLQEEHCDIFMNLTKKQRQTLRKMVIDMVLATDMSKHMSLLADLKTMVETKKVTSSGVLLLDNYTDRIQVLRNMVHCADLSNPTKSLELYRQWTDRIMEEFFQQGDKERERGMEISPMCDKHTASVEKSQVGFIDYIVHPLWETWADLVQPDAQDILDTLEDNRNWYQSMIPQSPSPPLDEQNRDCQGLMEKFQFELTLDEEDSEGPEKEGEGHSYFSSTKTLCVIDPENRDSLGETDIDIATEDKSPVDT

## O=C(Nc1cc(C(=O)Nc2ccc(S(=O)(=O)O)cc2S(=O)(=O)O)cc(C(=O)Nc2ccc(S(=O)(=O)O)cc2S(=O)(=O)O)c1)Nc1cc(C(=O)Nc2ccc(S(=O)(=O)O)cc2S(=O)(=O)O)cc(C(=O)Nc2ccc(S(=O)(=O)O)cc2S(=O)(=O)O)c1
[1]
  activity change, negative = inhibition: 5.96%
[2]
  Potency: 31.6 µM (active)
[3]
  activity change, negative = inhibition: 1.34%
[4]
  activity, negative = inhibition: -91.7% (active)
[5]
  Potency: inactive
[6]
  Potency: 7.94 µM (active)
[7]
  outcome: inactive
[8]
  Potency: 2.51 µM (active)
[9]
  Potency: 4.47 µM (active)
[10]
  Potency: 6.31 µM (active)
[11]
  Potency: inactive
[12]
  Potency: inactive

## O=C(Nc1ccc(C(=O)Nc2ccc(C(=O)Nc3ccc(S(=O)(=O)O)c4cc(S(=O)(=O)O)cc(S(=O)(=O)O)c34)cc2)cc1)Nc1ccc(C(=O)Nc2ccc(C(=O)Nc3ccc(S(=O)(=O)O)c4cc(S(=O)(=O)O)cc(S(=O)(=O)O)c34)cc2)cc1
[2]
  Potency: 31.6 µM (active)
[13]
  Potency: inactive

## O=C(O)c1nc2cc(Cl)c(Cl)cc2[nH]c1=O
[14]
  outcome: inactive
[15]
  outcome: inactive

## O=C(OC1Cc2c(O)cc(O)cc2OC1c1cc(O)c(O)c(O)c1-c1c(C2Oc3cc(O)cc(O)c3CC2OC(=O)c2cc(O)c(O)c(O)c2)cc(O)c(O)c1O)c1cc(O)c(O)c(O)c1 (centres undefined)
[14]
  outcome: inactive
[15]
  outcome: inactive

## C=C1c2c(Cl)ccc(O)c2C(O)=C2C(=O)[C@]3(O)C(O)=C(C(N)=O)C(=O)[C@@H](N(C)C)[C@@H]3[C@@H](O)C12 (some centres undefined)
[13]
  Potency: inactive

## O=C(OCc1cc(=O)n2nc(C3CC3)sc2n1)c1ccc(NC(=O)c2ccccc2F)cc1
[16]
  Potency: inactive
[17]
  Potency: inactive

## Cc1ccc(-c2nnc(Nc3ccc(S(N)(=O)=O)cc3)c3ccccc23)cc1S(=O)(=O)N1CCOCC1
[17]
  Potency: inactive

## O=C(NCc1ccccc1Cl)c1ccc2c(O)c(S(=O)(=O)c3ccccc3)c(=O)[nH]c2c1
[16]
  Potency: 50.1 µM (active)
[17]
  Potency: inactive

## COc1cc(/C=C/C(=O)O)ccc1O
[14]
  outcome: inactive
[15]
  outcome: inactive
[18]
  Potency: inactive

## NC(CCC(=O)NCS(=O)(=O)O)C(=O)O (centres undefined)
[7]
  outcome: inactive
[8]
  Potency: inactive
[9]
  Potency: inactive
[10]
  Potency: inactive
[11]
  Potency: inactive
[12]
  Potency: inactive
[13]
  Potency: inactive
